Data as given in PubChem BioAssay (Tox21).
Where “and” joins values, the source holds several entries; their conditions need not be identical. Equal entries are not always repeated. Records with an inconclusive call do not appear. Entries that show only a call come without a potency. Where a structure was tested more than once in an assay, its records may differ in their call. Calls of active or inactive are those of the source. Unless noted, the call rests on the fitted dose curve; in most records, active means well fitted curve in the direction sought with a large enough effect in the repeat runs; inconclusive means weak or mixed curves; inactive means no such curve, though single readings can be large; an effect the other way counts as inactive or inconclusive.

Assays:
[1] = qHTS assay to identify small molecule antagonists of the estrogen related receptor (ERR) signaling pathway from Tox21 library - cell viability counter screen (AID 1224834); further: nearly all actives have a fitted effect of over 30% in size; further: potency means the concentration at half of the fitted maximal effect
Procedure, shortened: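 ERR cells, 2,000/well; 6 h settle at 37 C/5% CO2; pin-tool compound transfer in DMSO; 17.5 h at 37 C; CellTiter-Fluor, 30 min; fluorescence intensity.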

[2] = target: Luciferin 4-monooxygenase (Photinus pyralis) (UniProt P08659); assay: qHTS assay to identify small molecule inhibitors of firefly luciferase (AID 1224835); further: nearly all actives have a fitted effect of over 25% in size; further: potency means the concentration at half of the fitted maximal effect
Procedure, shortened: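 Quantitative HTS format; KM concentrations of both substrates. Purified P. pyralis FLuc activity quantified from luminescence images.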

[3] = qHTS assay to identify small molecule agonists of the constitutive androstane receptor (CAR) signaling pathway - cell viability counter screen (AID 1224836); further: nearly all actives have a fitted effect of over 45% in size; further: potency means the concentration at half of the fitted maximal effect
Procedure, shortened: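 HepG2 cells stably carrying hCAR and a CYP2B6-2.2kb reporter; 15-concentration compounds plus PK11195 (final 0.75 uM), 23 hr at 37 C/5% CO2. Viability read by CellTiter-Fluor fluorescence.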

[4] = qHTS assay to identify small molecule antagonists of the constitutive androstane receptor (CAR) signaling pathway - cell viability counter screen (AID 1224837); further: nearly all actives have a fitted effect of over 45% in size; further: potency means the concentration at half of the fitted maximal effect
Procedure, shortened: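 Viability was measured with CellTiter-Fluor in a HepG2 line carrying stably transfected hCAR and a CYP2B6-2.2kb construct. Cells were exposed for 23 hr at 37 C to 15 compound concentrations with 50 nM CITCO as agonist.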

[5] = target: Nuclear receptor subfamily 1 group I member 3 (Homo sapiens) (UniProt Q14994); assay: qHTS assay to identify small molecule antagonists of the constitutive androstane receptor (CAR) signaling pathway (AID 1224838);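 further: HepG2 cells stably expressing hCAR with CYP2B6 luciferase reporter stimulated by CITCO; nearly all actives have a fitted effect of over 40% in size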; further: potency means the concentration at half of the fitted maximal effect
Procedure, shortened: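 Antagonist mode used CITCO at a final 50 nM to activate CAR in human hepatoma HepG2 cells carrying stable hCAR and a 2.2 kb CYP2B6 promoter-luciferase construct. Compounds were tested at 15 concentrations over 24 h, with luminescence as the end point.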

[6] = target: Nuclear receptor subfamily 1 group I member 3 (Homo sapiens) (UniProt Q14994); assay: qHTS assay to identify small molecule agonists of the constitutive androstane receptor (CAR) signaling pathway (AID 1224839); further: nearly all actives have a fitted effect of over 15% in size; further: potency means the concentration at half of the fitted maximal effect
Procedure, shortened: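 HepG2 cells stably co-transfected with hCAR and a CYP2B6-2.2kb luciferase reporter; compounds at 15 concentrations with 0.75 uM PK11195 present. After 24 hr at 37 C, luciferase read by ONE-Glo luminescence.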

[7] = qHTS assay to identify small molecule antagonists of the estrogen related receptor signaling pathway with the pleiotropic PPARgamma coactivator (PGC) from Tox21 10K library - cell viability counter screen (AID 1224840; active means well fitted cell-killing curve with a large enough effect in the repeat runs, not every such curve was filed as active; further: nearly all actives have a fitted effect of over 40% in size; further: potency means the concentration at half of the fitted maximal effect)
Procedure, shortened: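 Multiplexed viability counter screen in the PGC/ERR cell line: cells treated with DMSO-dissolved compounds for 17.5 hours at 37 C, then viability measured as CellTiter-Fluor fluorescence.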

[8] = target: Thyrotropin receptor (Homo sapiens) (UniProt P16473); assay: qHTS assay to identify small molecule agonists of the thyroid stimulating hormone receptor (TSHR) signaling pathway (AID 1224843; calls by dose curve; further: nearly all actives have a fitted effect of over 45% in size; further: potency means the concentration at half of the fitted maximal effect)
Procedure, shortened: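 Using 15 concentrations per compound in triplicate, cAMP production was monitored in TSHR-HEK293 cells after 30 min compound incubation at RT; HTRF reagents followed, with fluorescence intensity recorded after 1 h.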

[9] = qHTS assay to identify small molecule antagonists of the estrogen related receptor signaling pathway with the pleiotropic PPARgamma coactivator (PGC) from Tox21 10K library (AID 1224841; call rule not given here; further: actives are mostly falling curves and most rising ones were filed inactive; nearly all actives have a fitted effect of over 50% in size; further: potency means the concentration at half of the fitted maximal effect)
Procedure, shortened: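 Steps: plate 2,000 PGC/ERR cells per well; incubate 6 h at 37 C with 5% CO2; transfer compounds from DMSO stocks by pin tool; incubate 18 h at 37 C; add One-Glo; measure luminescence 30 min later.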

[10] = qHTS assay to identify small molecule agonists of the estrogen related receptor signaling pathway with the pleiotropic PPARgamma coactivator (PGC) from Tox21 10K library (AID 1224842); further: nearly all actives have a fitted effect of over 15% in size
Procedure, shortened: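 PGC/ERR reporter cells (NTP line) were seeded 2,000 per well, rested 6 h at 37 C/5% CO2, then pin-dosed with compounds in DMSO for 18 h at 37 C; luciferase read by One-Glo luminescence after 30 min at room temperature.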

Sequence of Nuclear receptor subfamily 1 group I member 3 (Homo sapiens) (Q14994 whole entry, looked up): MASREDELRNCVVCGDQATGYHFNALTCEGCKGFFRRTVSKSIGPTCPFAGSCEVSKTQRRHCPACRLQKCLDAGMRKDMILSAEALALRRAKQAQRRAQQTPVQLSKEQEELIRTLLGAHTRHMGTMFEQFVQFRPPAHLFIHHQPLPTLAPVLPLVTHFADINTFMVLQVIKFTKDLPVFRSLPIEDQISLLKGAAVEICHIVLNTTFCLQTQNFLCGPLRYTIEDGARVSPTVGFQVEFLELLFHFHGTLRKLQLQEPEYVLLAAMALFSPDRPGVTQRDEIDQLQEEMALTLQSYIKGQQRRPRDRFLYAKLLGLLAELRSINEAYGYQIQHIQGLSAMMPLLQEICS
Sequence of Luciferin 4-monooxygenase (Photinus pyralis) (P08659 whole entry, looked up): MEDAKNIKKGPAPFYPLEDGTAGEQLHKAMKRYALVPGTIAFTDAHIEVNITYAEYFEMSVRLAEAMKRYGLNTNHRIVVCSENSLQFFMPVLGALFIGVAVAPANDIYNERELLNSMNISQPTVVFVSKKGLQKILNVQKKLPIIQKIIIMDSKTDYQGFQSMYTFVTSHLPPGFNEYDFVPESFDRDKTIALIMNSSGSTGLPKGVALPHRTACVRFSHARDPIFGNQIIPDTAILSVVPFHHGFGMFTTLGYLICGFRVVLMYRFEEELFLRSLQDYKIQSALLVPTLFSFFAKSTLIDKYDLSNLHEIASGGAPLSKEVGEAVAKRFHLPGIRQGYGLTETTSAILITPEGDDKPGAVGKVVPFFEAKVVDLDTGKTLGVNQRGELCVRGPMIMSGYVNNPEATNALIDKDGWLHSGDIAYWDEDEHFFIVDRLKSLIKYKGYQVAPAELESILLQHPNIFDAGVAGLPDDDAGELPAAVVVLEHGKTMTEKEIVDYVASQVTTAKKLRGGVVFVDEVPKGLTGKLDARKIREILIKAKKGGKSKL
Sequence of Thyrotropin receptor (Homo sapiens) (P16473 whole entry, looked up): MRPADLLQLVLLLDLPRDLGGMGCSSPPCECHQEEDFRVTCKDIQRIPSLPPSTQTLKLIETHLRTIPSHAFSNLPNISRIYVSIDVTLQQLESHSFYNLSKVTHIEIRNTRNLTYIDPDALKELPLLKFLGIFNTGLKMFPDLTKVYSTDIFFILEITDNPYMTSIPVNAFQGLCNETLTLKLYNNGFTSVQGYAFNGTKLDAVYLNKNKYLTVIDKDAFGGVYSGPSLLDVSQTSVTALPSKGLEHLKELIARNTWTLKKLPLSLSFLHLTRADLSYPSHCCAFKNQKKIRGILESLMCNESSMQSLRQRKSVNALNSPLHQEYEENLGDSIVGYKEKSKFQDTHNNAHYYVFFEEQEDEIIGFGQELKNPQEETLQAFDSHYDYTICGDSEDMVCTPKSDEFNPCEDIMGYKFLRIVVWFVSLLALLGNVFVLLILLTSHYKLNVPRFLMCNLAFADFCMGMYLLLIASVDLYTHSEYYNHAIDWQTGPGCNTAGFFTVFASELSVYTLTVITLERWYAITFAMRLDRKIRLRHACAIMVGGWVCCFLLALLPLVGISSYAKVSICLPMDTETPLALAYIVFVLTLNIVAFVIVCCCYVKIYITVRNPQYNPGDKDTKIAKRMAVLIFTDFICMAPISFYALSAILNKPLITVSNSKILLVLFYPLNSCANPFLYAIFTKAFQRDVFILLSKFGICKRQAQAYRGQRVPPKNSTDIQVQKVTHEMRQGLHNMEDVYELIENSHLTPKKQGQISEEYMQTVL

Compound	Potency [1]	Potency [2]	Potency [3]	Potency [4]	Potency [5]	Potency [6]	Potency [7]	Potency [8]	Potency [9]	Potency [10]
CCc1ccccc1N	inactive	inactive	inactive	inactive	inactive	inactive	inactive	inactive		
C=CCOCC1CO1 (stereo unspecified)	inactive	inactive	inactive	inactive	inactive	inactive	inactive	inactive	inactive	inactive
FC(F)OC(F)(F)C(F)Cl (stereo unspecified)	inactive	inactive	inactive	inactive	inactive	inactive	inactive	inactive		
C=CCSSCC=C	inactive	inactive	inactive	inactive	inactive	inactive	inactive			
C[N+](C)(C)CCOC(=O)C(O)(c1ccccc1)c1ccccc1	inactive	inactive	inactive	inactive						
c1ccc2c(c1)sc1ccccc12	inactive	31.7 µM (active)	inactive	inactive	inactive	inactive	inactive	inactive	inactive	inactive
CCCCC(CC)COC(=O)c1c(Br)c(Br)c(Br)c(Br)c1C(=O)OCC(CC)CCCC (stereo unspecified)	inactive	inactive	inactive	inactive	inactive	inactive	inactive			
C1CS1	inactive	inactive	inactive	inactive	inactive	inactive	inactive	inactive	19.8 µM (active)	inactive
CCCC(C)(COC(N)=O)COC(=O)NC(C)C (stereo unspecified)	inactive	inactive	inactive	inactive	inactive	inactive	inactive	inactive	inactive	inactive
CCC1(CC)C(=O)NC(=O)NC1=O	inactive	inactive	inactive	inactive	inactive	inactive	inactive			
O=CC=O	inactive	inactive	inactive	inactive	inactive	inactive	inactive	inactive		
O=C(O)C(Cl)(Cl)Br	inactive	inactive	inactive	inactive	inactive	inactive	inactive	inactive		
CN1CC[C@]23c4c5ccc(O)c4O[C@H]2[C@@H](O)CC[C@H]3[C@H]1C5	inactive	inactive	inactive	inactive	inactive	inactive	inactive			
O=S(=O)(c1ccccc1)c1ccccc1	inactive	inactive	inactive	inactive	inactive	inactive	inactive		inactive	inactive
ClCc1ccccc1Cl	inactive	inactive	inactive	inactive	inactive	inactive	inactive	inactive	inactive	inactive
CCOP(=S)(OCC)Oc1ccc(S(C)=O)cc1 (stereo unspecified)	inactive	inactive	inactive	inactive	inactive	inactive	inactive	inactive	inactive	inactive
C[C@]12CC[C@H]3[C@@H](CCC4=CC(=O)CC[C@@H]43)[C@@H]1CC[C@@H]2OC(=O)CCc1ccccc1	inactive	inactive	inactive	inactive	inactive	inactive	inactive	inactive	inactive	inactive
C=CC(=O)NC(C)(C)CC(C)=O	inactive	inactive	inactive	inactive	inactive	inactive	inactive			
OCCSSCCO	inactive	inactive	inactive	inactive	inactive	inactive	inactive			
CC(Cl)C(=O)O (stereo unspecified)	inactive	inactive	inactive	inactive	inactive	inactive	inactive	inactive		
CCNC(=O)NC(=O)/C(C#N)=N/OC	inactive	inactive	inactive	inactive	inactive	inactive	inactive	inactive	inactive	inactive
O=C([O-])c1ccccn1.O=C([O-])c1ccccn1.O=C([O-])c1ccccn1.[Cr+3]	inactive	inactive	inactive	inactive	inactive	inactive	inactive			
COC(=O)Cc1ccccc1	inactive	inactive	inactive	inactive	inactive	inactive	inactive			
O=C1c2ccccc2C(=O)N1SC(Cl)(Cl)Cl	24 µM (active) and 27.3 µM (active)	15.7 µM (active) and 20 µM (active)	26.9 µM (active) and 43.3 µM (active)	24 µM (active) and 19.3 µM (active)	19.1 µM (active) and 15.4 µM (active)	inactive	26.9 µM (active) and 24.3 µM (active)	19.1 µM (active) and 12.2 µM (active)	53.7 µM (active) and 61.1 µM (active)	inactive
CCCCCBr	inactive	inactive	inactive	inactive	inactive	inactive	inactive	inactive		
Nc1ccc2c(c1)Cc1ccccc1-2	inactive	39.7 µM (active)	inactive	inactive	inactive	48.3 µM (active)	inactive		inactive	
CC1(C)CC(=O)CC(C)(C)N1[O]	inactive	inactive	inactive	inactive	inactive	inactive	inactive	inactive	inactive	inactive
OCCCl	inactive	inactive	inactive	inactive	inactive	inactive				

Compound	Potency [1]	Potency [2]	Potency [3]	Potency [4]	Potency [5]	Potency [6]	Potency [7]	Potency [8]	Potency [9]	Potency [10]
C[C@H](N)[C@H](O)c1ccc(O)c(O)c1	inactive	inactive	inactive	inactive	inactive	inactive	inactive		inactive	inactive
COP(=O)(OC)OC(Br)C(Cl)(Cl)Br (stereo unspecified)	inactive	inactive	inactive	inactive	inactive	inactive				
CCCSP(=S)(OCC)Oc1ccc(SC)cc1 (stereo unspecified)	inactive	inactive	inactive	inactive	inactive	21.7 µM (active)	inactive	19.3 µM (active)	inactive	inactive
Nc1cc(Cl)cc(C(=O)O)c1Cl	inactive	inactive	inactive	inactive	inactive	inactive	inactive		inactive	inactive
CN1C[C@H](C(=O)N[C@]2(C)O[C@@]3(O)[C@@H]4CCCN4C(=O)[C@H](Cc4ccccc4)N3C2=O)C=C2c3cccc4[nH]cc(c34)C[C@H]21	24.4 µM (active) and 9.01 µM (active)	40.1 µM (active)	inactive	inactive	inactive	inactive	inactive			
CCC[N+](CCC)(CCC)CCC	inactive	inactive	inactive	inactive	inactive	inactive	inactive			inactive
CCCCC1C(=O)NC(=O)N(C2CCCCC2)C1=O (stereo unspecified)	inactive	inactive	inactive	inactive	inactive	inactive	inactive			
CC(Oc1cc(Cl)c(Cl)cc1Cl)C(=O)O (stereo unspecified)	inactive	inactive	inactive	inactive	inactive	inactive	inactive	inactive		
CCOC(=O)C1OC1(C)c1ccccc1 (stereo unspecified)	inactive	inactive	inactive	inactive	inactive	inactive	inactive	inactive		
CCc1cnc(C2=NC(C)(C(C)C)C(=O)N2)c(C(=O)O)c1 (stereo unspecified)	inactive	inactive	inactive	inactive	inactive	inactive	inactive	inactive		
C=CC(=O)OCC	inactive	inactive	inactive	inactive	inactive	inactive	inactive			
CCCN(CCC)c1c([N+](=O)[O-])cc(C(C)C)cc1[N+](=O)[O-]	inactive	inactive	inactive	inactive		33.6 µM (active) and inactive	inactive	6.71 µM (active) and 12.2 µM (active)		
N#CC1(N=NC2(C#N)CCCCC2)CCCCC1	inactive	inactive	inactive	inactive	inactive	inactive			inactive	inactive
CN1CC[C@]23c4c5ccc(O)c4O[C@H]2[C@@H](O)C=C[C@H]3[C@H]1C5	inactive	inactive	inactive	inactive	inactive		inactive	inactive		inactive
Clc1ccc2ccccc2c1	inactive	inactive	inactive	inactive	inactive	inactive	inactive	inactive		
CC(C)(c1ccccc1)c1cc(-n2nc3ccccc3n2)c(O)c(C(C)(C)c2ccccc2)c1	inactive	inactive	inactive	inactive	inactive	inactive		inactive		
COc1cc(CC#N)cc(OC)c1OC	inactive	inactive	inactive	inactive	inactive	inactive		inactive		
CC(C)[C@@H](C(=O)O[C@@H](C#N)c1cccc(Oc2ccccc2)c1)c1ccc(Cl)cc1	inactive	inactive	inactive	inactive		19.6 µM (active) and inactive	inactive			
Cc1ccccc1	inactive	inactive	inactive	inactive	inactive	inactive		inactive		
CC(C)(C)c1ccc(CCOc2ncnc3ccccc23)cc1	inactive	inactive	inactive	inactive		inactive	inactive	inactive		
CCOC(=O)NC(O)C(Cl)(Cl)Cl (stereo unspecified)	inactive	inactive	inactive	inactive		inactive	inactive	inactive		
CCCCCCCCCCCCN(C)C	inactive	inactive	inactive	inactive		inactive	inactive	inactive	inactive	inactive
C=CCc1ccc(OC(=O)Cc2ccccc2)c(OC)c1	inactive	25.2 µM (active)	inactive	inactive		inactive				
COC1CC(=C(c2cccs2)c2cccs2)C[N+](C)(C)C1 (stereo unspecified)	inactive	inactive	inactive	inactive	inactive	inactive	inactive	inactive		
NC(=O)CF	inactive	inactive	inactive	inactive	inactive	inactive	inactive	inactive		
COCc1cnc(C2=NC(C)(C(C)C)C(=O)N2)c(C(=O)O)c1 (stereo unspecified)	inactive	inactive	inactive	inactive	inactive	inactive		inactive		
O=C=NC1CCCCC1	inactive	inactive	inactive	inactive		inactive	inactive	inactive	inactive	inactive
